Laboratory results: PubChem BioAssay AID819 (Columbia University Molecular Screening Center, 2007)
The campaign covered roughly 94,000 compounds. About 280 (0.3%) were called active.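 The calls were made as follows: active = activation above 40%, about the mean plus 3 SD, also judged a hit on visual image review; inconclusive = activation above 40% but not a hit on visual review; inactive = activation not above 40% and no visual hit.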 The list comes from a sample in which actives are over-represented; it also holds similar structures and randomly drawn compounds.

Test: enhancers of NFkB p65 translocation in HUVEC – imaging, IL-1B stimulus, high-content imaging, primary screen (AID 819);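 also: percent activation is computed from the nuclear over cytoplasmic p65 intensity ratio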
Details: HUVEC IL-1B NFkB p65 nuclear translocation imaging; at 2 µM; stronger effect = higher value

SMILES | activation
CCn1c(COc2ccc(OC)cc2)nnc1SCC(=O)Nc1cc(OC)ccc1OC | 4.96% (inactive)
COCc1cc(C(C)=O)ccc1OC | 2.42% (inactive)
S=C(NCCC1=CCCCC1)Nc1ccccc1 | -10.4% (inactive)
Cc1cccc(C)c1NC1=NC(=S)N(c2ccc(N(C)C)cc2)C1(C)C | -11.7% (inactive)
O=C(OCc1cn(-c2ccc(Cl)c(Cl)c2)nn1)c1ccccc1Cl | 12.2% (inactive)
Brc1cnc(N2CCCC2)nc1N1CCCCC1 | 41.1% (active)
COc1ccc(C2C=C(c3ccc(Br)cc3)Nc3nc(NS(C)(=O)=O)nn32)cc1 (stereo not drawn) | 5.63% (inactive)
Cc1cccc(N(C(=O)Cc2cccs2)C(C(=O)NC2CCCC2)c2ccsc2)c1 (stereo not drawn) | -6.52% (inactive)
CC(=O)NS(=O)(=O)c1ccc(NC(=S)NC(=O)C(C)(C)C)cc1 | 4.05% (inactive)
COc1cc(OC)cc(C(=O)NC2CCN(C(=O)N3c4ccccc4Sc4ccccc43)CC2)c1 | 1.07% (inactive)
Cc1cc(Nc2ccccc2)nc(N)n1 | 19.9% (inactive)
CCOC(=O)c1c(NC(=S)NC(=O)c2ccco2)sc2c1CCCC2 | 53.7% (active)
O=C(CN1C(=O)NC2(CCCC2)C1=O)Nc1ccc(F)c(F)c1F | 40.4% (active)
CCN1CCC(=NNC(=O)c2ccc(C)c([N+](=O)[O-])c2)CC1 | 9.79% (inactive)
CCOC(=O)c1cnc(-c2ccccc2)nc1Oc1ccc(C)cc1 | -7.86% (inactive)
O=C(Nc1ccc(Br)c2cccnc12)c1ccc(Cn2cc([N+](=O)[O-])cn2)o1 | 25.7% (inactive)
Cc1ccc(OCC(=O)N/N=C/c2ccncc2)cc1 | 9.97% (inactive)
CC(Oc1ccc(-c2ccccc2)c(F)c1)c1ccn(S(=O)(=O)c2cccc3ccccc23)n1 (stereo not drawn) | -9.3% (inactive)
CCCOn1c(-n2nc(C)cc2C)nc2ccccc2c1=O | 121% (active)
COc1ccc(C2CC(c3cccs3)=Nc3ccccc3S2)cc1OC (stereo not drawn) | 3.96% (inactive)
O=C(c1ccccn1)c1ncc(C(F)(F)F)cc1Cl | -0.58% (inactive)

SMILES | activation
COC(=O)c1ccccc1OCC(=O)N1CCN(c2ccc(Cl)cc2)CC1 | 11.5% (inactive)
Cc1[nH][nH]c(=O)c1N=Nc1ccccc1 | 19.6% (inactive)
CCOC(=O)C1=NNC2(c3ccc(Cl)cc3)C(=O)N(c3cc(C)cc(C)c3)C(=O)C12 (stereo not drawn) | -2.6% (inactive)
O=C(CSCc1ccc([N+](=O)[O-])cc1)Nc1cccc(C(=O)Nc2ccccc2C(=O)O)c1 | 7.87% (inactive)
CC(=O)c1ccc2c(ccc3ccccc32)c1 | 8.21% (inactive)
O=C(CN1CCN(c2ccc(Cl)cc2)CC1)N1CCCC1 | -4.06% (inactive)
COc1ccccc1C(=O)n1nc(-c2ccccc2)nc1N | 13.8% (inactive)
CCN(CC)S(=O)(=O)c1ccc(N2CCOCC2)c(C(=O)O)c1 | 11.9% (inactive)
Cc1ccc(OCC(=O)Nc2cccc3c2CCCC3)cc1C | 13.2% (inactive)
CC(C)NC(=O)NC(=O)COC(=O)c1ccc(NC(=O)CC#N)cc1 | 5.58% (inactive)
C/C=C/C(=O)Nc1nnc(C(C)C)s1 | 11.2% (inactive)
Cc1cccc(N2CCN(C(=O)CN(C)S(=O)(=O)c3ccc4c(c3)CCC(=O)N4)CC2)c1C | -2.04% (inactive)
CC(C)c1cc(C(N)=O)c(NC(=O)c2cccc(COc3ccc(Br)cc3)c2)s1 | 2.73% (inactive)
CCOC(=O)C1=C(c2ccccc2)N=C2SCC(=O)N2C1c1ccc(O)c(OC)c1 (stereo not drawn) | 22.6% (inactive)
O=C(Nc1ccc(Cl)cc1)OCc1cc(-c2ccccc2)on1 | 15.4% (inactive)
O=C1C(=O)N(c2ccccc2)c2ccccc21 | -1.05% (inactive)
COc1ccc(NC(=O)Cn2c(-c3ccc(OC)cc3)cn(-c3ccc(C)cc3)c2=O)cc1 | 5.6% (inactive)
CC12c3ccccc3C(c3ccccc31)C1C(=O)N(Cc3cccnc3)C(=O)C12 (stereo not drawn) | -8.61% (inactive)
COC(=O)c1cccc(-n2[nH]nnc2=S)c1 | -3.54% (inactive)
O=c1c2ccccc2nc2n1C(CSc1ccc(Cl)cc1)CN2 (stereo not drawn) | -5.53% (inactive)
CN(C)/C=C/C(=O)c1ccccc1F | -2.94% (inactive)

SMILES | activation
COc1ccccc1NC(=O)[C@H](COCc1ccccc1)NC(=O)OC(C)(C)C | 8.44% (inactive)
CCOC(=O)/C(=C\c1ccc([N+](=O)[O-])cc1)C(=O)c1cc(C(C)=O)c(Nc2ccccc2)s1 | -4.36% (inactive)
Nc1c(-c2ccc(F)cc2)cnn1C1CCS(=O)(=O)C1 (stereo not drawn) | -1.34% (inactive)
Cc1cc([N+](=O)[O-])c(NC2CCCCC2)c([N+](=O)[O-])c1 | 3.11% (inactive)
CC1=NC2(CCCc3c2no[n+]3[O-])N(O)C1(C)C (stereo not drawn) | 168% (active)
O=C1OC(c2ccc(Cl)cc2)=N/C1=C\c1cccnc1 | 34.5% (inactive)
O=C(/C=C/Nc1ccccc1OC(F)(F)F)C(F)(F)F | 10.9% (inactive)
COc1ccccc1CSc1nc2ccccc2[nH]1 | 0.73% (inactive)
CCn1c(SC)nc(O)c(C(c2ccc(OC)c(O)c2)c2c(O)nc(SC)n(CC)c2=O)c1=O | 59.4% (active)
O=C(CSc1nnnn1-c1ccccc1)NCc1ccco1 | -8.15% (inactive)
COc1ccc(CCNC(=S)NC(=O)/C=C/c2ccc(C)cc2)cc1OC | -6.74% (inactive)
CC(C(=O)Nc1ccc(F)c(F)c1F)N1CCCCCC1 (stereo not drawn) | 24.8% (inactive)
CC(=O)c1ccc(Oc2cc(C)nc(-n3nc(C)cc3C)n2)cc1 | -11.2% (inactive)
O=[N+]([O-])c1ccccc1OCCCCN1CCCCC1 | -1.68% (inactive)
CCOc1ccc(-c2c(C)n([O-])c3c([n+]2=O)CCCC3)cc1 | 0.86% (inactive)
CCCC(=O)NC(Nc1ccccc1OC)C(Cl)(Cl)Cl (stereo not drawn) | -10.4% (inactive)
Cc1ccnc(N2CCC(C(=O)NC3CCCCCC3)CC2)n1 | -7.5% (inactive)
COc1ccc(CCN2C(=O)C3CC=C(C)CC3C2=O)cc1OC (stereo not drawn) | 4.82% (inactive)
COc1ccc(CCN(C(=O)COc2ccccc2)c2nc(-c3ccccc3)cs2)cc1OC | 4.5% (inactive)
COc1ccc(OC)c(C(=O)c2coc3ccc(O)c(CN4CCOCC4)c23)c1 | -5.05% (inactive)
Cc1ccc(-c2cc(C(=O)Nc3nn[nH]n3)c3ccccc3n2)c(C)c1 | -7.54% (inactive)
